Reference: PubChem BioAssay (NCI)
This is part of a sample that, as a whole, favours compounds with a hit. Of some 79,000 tested, about 15% had one in any assay. Active and inactive are the calls of the source. Cut-off read from the data, not from the text of the source: active = growth inhibition above about 70%; inactive = the rest.

What was measured:
[1] = NCI Yeast Anticancer Drug Screen. Data for the rad52 strain (AID 147);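 note: 0% = growth of vehicle-treated control cultures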; conditions: S. cerevisiae rad52 mutant growth inhibition, hits give high values
Method in brief: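 The repair-mutant yeast strain was incubated with compounds, then growth was read and inhibition derived relative to vehicle.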

[2] = NCI Yeast Anticancer Drug Screen. Data for the wt1 strain (AID 149);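 note: 0% = growth of vehicle-treated wt1 cultures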; conditions: S. cerevisiae wt1 strain (SPY 50644) growth inhibition, hits give high values
Method in brief: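 wt1 strain grown with compound or vehicle; inhibition taken from the growth difference.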

[3] = NCI Yeast Anticancer Drug Screen. Data for the rad50EPP+ strain (AID 151);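 note: 0% = growth of vehicle-treated control cultures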; conditions: S. cerevisiae rad50 mutant strain, hits give high values
Method in brief: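 Vehicle-normalised growth inhibition; rad50EPP+ yeast strain, altered in DNA damage repair, compound-treated.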

[4] = NCI Yeast Anticancer Drug Screen. Data for the mgt1 strain (AID 153); conditions: S. cerevisiae mgt1 mutant growth inhibition, hits give high values
Method in brief: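 Vehicle-normalized growth inhibition is determined in mgt1 yeast, a strain selected for a defined alteration in DNA repair or cell cycle control.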

[5] = NCI Yeast Anticancer Drug Screen. Data for the rad50 strain (AID 155);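 note: 0% = growth of vehicle-only cultures of the same strain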; conditions: S. cerevisiae rad50 strain growth inhibition, hits give high values
Method in brief: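 DNA repair mutant yeast, compound exposure, growth read-out; inhibition is taken relative to vehicle.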

[6] = NCI Yeast Anticancer Drug Screen. Data for the mec2-1 strain (AID 157); conditions: S. cerevisiae mec2-1 strain, hits give high values
Method in brief: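 Mutant yeast (mec2-1) grown with compound; growth inhibition relative to vehicle control reported.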

[7] = NCI Yeast Anticancer Drug Screen. Data for the rad14 strain (AID 159);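 note: 0% = growth of vehicle-treated control cultures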; conditions: S. cerevisiae rad14 strain growth inhibition, hits give high values
Method in brief: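 DNA repair-defective yeast, compound-exposed; % growth inhibition derived by comparison with vehicle-treated controls.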

[8] = NCI Yeast Anticancer Drug Screen. Data for the sgs1 mgt1 strain (AID 161);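 note: 0% = growth of cultures given vehicle only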; conditions: S. cerevisiae sgs1 mgt1 strain, hits give high values
Method in brief: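 Growth of a repair-deficient yeast mutant was monitored after compound treatment and expressed as inhibition relative to vehicle-treated cultures.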

[9] = NCI Yeast Anticancer Drug Screen. Data for the CLN2oe strain (AID 163);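 note: 0% = growth of vehicle-only control cultures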; conditions: S. cerevisiae CLN2oe strain, hits give high values
Method in brief: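 Compounds are applied to yeast harbouring a defined cell-cycle control change; reduced growth compared with vehicle-treated controls gives the value.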

[10] = NCI Yeast Anticancer Drug Screen. Data for the cln2 rad14 strain (AID 165);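 note: 0% = growth equal to vehicle treated cultures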; conditions: S. cerevisiae cln2 rad14 strain, hits give high values
Method in brief: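 Readout is yeast growth inhibition versus vehicle-treated controls, using a strain with cln2 and rad14 alterations exposed to compound.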

[11] = NCI Yeast Anticancer Drug Screen. Data for the bub3 strain (AID 167); conditions: S. cerevisiae bub3 mutant strain, hits give high values
Method in brief: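 In this screen, a yeast mutant lacking normal mitotic checkpoint function is challenged with compound. Relative growth versus vehicle gives the inhibition value.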

[12] = NCI Yeast Anticancer Drug Screen. Data for the wt2 strain (AID 169);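 note: 0% = growth of vehicle-treated yeast cultures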; conditions: S. cerevisiae wt2 strain growth inhibition, hits give high values
Method in brief: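 Against vehicle-treated controls, the growth of yeast exposed to each compound was compared, and the inhibition was recorded.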

[13] = NCI Yeast Anticancer Drug Screen. Data for the mlh1 strain (AID 171);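 note: 0% = growth of vehicle-treated control cultures of the same strain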; conditions: S. cerevisiae mlh1 strain growth inhibition, hits give high values
Method in brief: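 Measured: yeast growth. Reference: vehicle-treated controls. Organism: strain with a defined alteration affecting DNA damage repair or cell cycle control, treated with compound.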

[14] = NCI Yeast Anticancer Drug Screen. Data for the sgs1 strain (AID 173);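 note: 0% = growth of vehicle-only control cultures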; conditions: S. cerevisiae sgs1 mutant, hits give high values
Method in brief: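 Each compound was added to cultures of the altered yeast strain. Growth was recorded, and inhibition was derived by comparison with vehicle controls.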

[15] = NCI Yeast Anticancer Drug Screen. Data for the mlh1 rad18 strain (AID 175); conditions: S. cerevisiae mlh1 rad18 strain growth inhibition, hits give high values
Method in brief: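 Genetically defined yeast (DNA repair-deficient) exposed to compounds; growth inhibition determined relative to vehicle.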

[16] = NCI Yeast Anticancer Drug Screen. Data for the rad18 strain (AID 177); conditions: S. cerevisiae rad18 mutant growth inhibition, hits give high values
Method in brief: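 Vehicle-treated cultures served as the baseline for scoring compound-induced growth inhibition in DNA-repair-mutant yeast.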

[17] = at 5.0 µM (retest, dose inferred, filed as 0.5)
[18] = at 50.0 µM (retest, dose inferred, filed as 5.0)

Measured: growth inhibition

O=C1C(=O)N(c2ccccc2)[C@@]2(c3ccccc3)C(=Nc3ccccc3)OC(c3ccccc3)=C12
inactive: [1]; at 1.2 µM 0% | [1]; at 3.7 µM 0% | [1]; at 11.0 µM 3% | [1]; at 33.0 µM 4% | [1]; at 100.0 µM 40% | [2]; at 1.2 µM -2% | [2]; at 3.7 µM -1% | [2]; at 11.0 µM -1% | [2]; at 33.0 µM 2% | [2]; at 100.0 µM 31% | [3]; at 1.2 µM -3% | [3]; at 3.7 µM -1% | [3]; at 11.0 µM 2% | [3]; at 33.0 µM 31% | [4]; at 1.2 µM -3% | [4]; at 3.7 µM -1% | [5]; at 1.2 µM -1% | [5]; at 3.7 µM -2% | [5]; [17] 0% | [5]; at 11.0 µM 0% | [5]; at 33.0 µM 3% | [5]; [18] 4% | [5]; at 50.0 µM 21.6% | [5]; at 100.0 µM 36% | [6]; at 1.2 µM -2% | [6]; at 3.7 µM -1% | [6]; [17] -30% | [6]; at 11.0 µM 0% | [6]; at 33.0 µM 6% | [6]; [18] 45% | [6]; at 50.0 µM 10.5% | [6]; at 100.0 µM 41% | [7]; at 1.2 µM -1% | [7]; at 3.7 µM 1% | [7]; at 11.0 µM 3% | [7]; at 33.0 µM 8% | [7]; at 100.0 µM 57% | [8]; [17] 49% | [8]; at 50.0 µM 52% | [9]; at 1.2 µM 2% | [9]; at 3.7 µM 0% | [9]; at 11.0 µM 1% | [9]; at 33.0 µM 9% | [9]; at 100.0 µM 47% | [10]; [17] -1% | [10]; [18] 21% | [10]; at 50.0 µM 32.9% | [11]; at 1.2 µM -1% | [11]; at 3.7 µM -6% | [11]; [17] -5% | [11]; at 11.0 µM -5% | [11]; at 33.0 µM -5% | [11]; [18] 9% | [11]; at 50.0 µM 4.75% | [11]; at 100.0 µM 20% | [12]; at 1.2 µM -3% | [12]; at 3.7 µM -5% | [13]; at 1.2 µM -3% | [13]; at 3.7 µM -4% | [13]; at 11.0 µM 62% | [14]; at 1.2 µM -3% | [14]; at 3.7 µM 2% | [15]; [17] 1% | [15]; [18] -8% | [15]; at 50.0 µM 40.1% | [16]; at 1.2 µM -3% | [16]; at 3.7 µM 0% | [16]; at 11.0 µM 2% | [16]; at 33.0 µM 4% | [16]; at 100.0 µM 30%
active: [3]; at 100.0 µM 84% | [4]; at 11.0 µM 80% | [4]; at 33.0 µM 94% | [4]; at 100.0 µM 97% | [8]; [18] 96% | [12]; at 11.0 µM 72% | [12]; at 33.0 µM 93% | [12]; at 100.0 µM 96% | [13]; at 33.0 µM 93% | [13]; at 100.0 µM 95% | [14]; at 11.0 µM 74% | [14]; at 33.0 µM 93% | [14]; at 100.0 µM 96%
